The results in this text go back to the supplement of paper PMC6089552.

For the assay, the system named is A673/TR/shEF. The assay can be described thus: cell viability (LOESS-normalised, relative to median of negative controls) (log2 ratio); higher = more viable cells (less compound effect), active = hit call of the paper (over 3 MAD below the median). The conditions noted are these: treatment time: 72 h. Put shortly:
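For three days, A673/TR/shEF Ewing sarcoma cells in 384-well plates (1,500 per well) were treated with library compounds at two or more concentrations or with DMSO controls, after doxycycline had been added or withheld 24 h beforehand to induce EWS-FLI1 shRNA knockdown. Viability was read by CellTiter-Glo luminescence on an Envision reader. The data were LOESS-corrected per plate, divided by the median of negative controls and log2-transformed.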

Setting [1] is: 0.25 µM, library screen: screen1, EWS-FLI1 expression: high (no doxycycline).
Where [2] appears, read: 0.25 µM, library screen: screen1, EWS-FLI1 expression: low (doxycycline-induced shRNA knockdown).
[3] abbreviates: 2.5 µM, library screen: screen1, EWS-FLI1 expression: high (no doxycycline).
The mark [4] stands for this setting: 2.5 µM, library screen: screen1, EWS-FLI1 expression: low (doxycycline-induced shRNA knockdown).
Where [5] appears, read: 0.25 µM, library screen: screen2, EWS-FLI1 expression: high (no doxycycline).
[6] abbreviates: 0.25 µM, library screen: screen2, EWS-FLI1 expression: low (doxycycline-induced shRNA knockdown).
Setting [7] is: 2.5 µM, library screen: screen2, EWS-FLI1 expression: high (no doxycycline).
Setting [8] is: 2.5 µM, library screen: screen2, EWS-FLI1 expression: low (doxycycline-induced shRNA knockdown).
Setting [9] is: 0.025 µM, library screen: screen1, EWS-FLI1 expression: high (no doxycycline).
Setting [10] is: 0.025 µM, library screen: screen1, EWS-FLI1 expression: low (doxycycline-induced shRNA knockdown).
The mark [11] stands for this setting: 25 µM, library screen: screen1, EWS-FLI1 expression: high (no doxycycline).
[12] abbreviates: 25 µM, library screen: screen1, EWS-FLI1 expression: low (doxycycline-induced shRNA knockdown).

Each structure is given as a SMILES string. Out of some 3,200 compounds screened, about 300 (9.4%) showed activity. This excerpt belongs to a sample that is enriched for actives.

Take `C=C1CCC(=O)C(C)CCC2C1CC2(C)C` (centres undefined): the “cell viability (log2)” value runs as follows: under setting [1], 0.0584 (inactive); under setting [2], -0.00925 (inactive); under setting [3], 0.119 (inactive); under setting [4], -0.105 (inactive).
In the case of `COc1ccc(-c2oc3cc(O[C@@H]4O[C@H](CO)[C@@H](O)[C@H](O)[C@H]4O)c(OC)c(O)c3c(=O)c2OC)cc1O`, the “cell viability (log2)” value is 0.0438 (inactive) under setting [1], 0.127 (inactive) under setting [2], 0.0949 (inactive) under setting [3] and 0.0982 (inactive) under setting [4].
For `O=C(O)C1CN(CCCP(=O)(O)O)CCN1` (centres undefined), the “cell viability (log2)” value was 0.0853 (inactive) under setting [5], 0.0707 (inactive) under setting [6], 0.0988 (inactive) under setting [7] and 0.109 (inactive) under setting [8].
For the compound `Cc1cccc(C)c1NC(=O)C[N+](C)(C)C`, the “cell viability (log2)” value under setting [5] was 0.174 (inactive), the “cell viability (log2)” value under setting [6] is 0.0998 (inactive), the “cell viability (log2)” value under setting [7] was 0.0786 (inactive) and the “cell viability (log2)” value under setting [8] is 0.0656 (inactive).
For the compound `CCN(CC)CC(=O)Nc1c(C)cccc1C`, the “cell viability (log2)” value reads like this: (0.103 µM, library screen: screen3, EWS-FLI1 expression: high (no doxycycline)) 0.148 (inactive); (0.103 µM, library screen: screen3, EWS-FLI1 expression: low (doxycycline-induced shRNA knockdown)) 0.0138 (inactive); under setting [1], 0.147 (inactive); under setting [2], 0.00307 (inactive); under setting [5], 0.111 (inactive); under setting [6], 0.106 (inactive). The “cell viability (log2)” value was 0.0507 (inactive) (0.308 µM, library screen: screen3, EWS-FLI1 expression: high (no doxycycline)); 0.127 (inactive) (0.308 µM, library screen: screen3, EWS-FLI1 expression: low (doxycycline-induced shRNA knockdown)); 0.13 (inactive) (0.926 µM, library screen: screen3, EWS-FLI1 expression: high (no doxycycline)); 0.0501 (inactive) (0.926 µM, library screen: screen3, EWS-FLI1 expression: low (doxycycline-induced shRNA knockdown)); 0.157 (inactive) under setting [3]; 0.131 (inactive) under setting [4]. The “cell viability (log2)” value under setting [7] was 0.0975 (inactive); the “cell viability (log2)” value under setting [8] is 0.0477 (inactive); the “cell viability (log2)” value (2.8 µM, library screen: screen3, EWS-FLI1 expression: high (no doxycycline)) was 0.00489 (inactive); the “cell viability (log2)” value (2.8 µM, library screen: screen3, EWS-FLI1 expression: low (doxycycline-induced shRNA knockdown)) was 0.0234 (inactive); the “cell viability (log2)” value (8.3 µM, library screen: screen3, EWS-FLI1 expression: high (no doxycycline)) was 0.0246 (inactive); the “cell viability (log2)” value (8.3 µM, library screen: screen3, EWS-FLI1 expression: low (doxycycline-induced shRNA knockdown)) was 0.018 (inactive). Moreover, the “cell viability (log2)” value was -0.278 (active) (25 µM, library screen: screen3, EWS-FLI1 expression: high (no doxycycline)) and 0.0253 (inactive) (25 µM, library screen: screen3, EWS-FLI1 expression: low (doxycycline-induced shRNA knockdown)).
With `CC[N+](CC)(CC)CC(=O)Nc1c(C)cccc1C`, the “cell viability (log2)” value runs as follows: under setting [5], 0.105 (inactive); under setting [6], 0.169 (inactive); under setting [7], 0.0372 (inactive); under setting [8], 0.0518 (inactive).
`Cc1nc(-c2ccc(NC(=O)c3ccccc3)cc2)cs1`: the “cell viability (log2)” value under setting [1] is 0.118 (inactive), the “cell viability (log2)” value under setting [2] was 0.115 (inactive), the “cell viability (log2)” value under setting [3] is 0.0995 (inactive) and the “cell viability (log2)” value under setting [4] was 0.089 (inactive).
Consider `Cc1cc(=O)c2c(O)c3c(cc2o1)OCC(C)CC3` (centres undefined), for which the “cell viability (log2)” value under setting [1] is 0.0148 (inactive), the “cell viability (log2)” value under setting [2] was 0.14 (inactive), the “cell viability (log2)” value under setting [3] was 0.0878 (inactive) and the “cell viability (log2)” value under setting [4] is 0.127 (inactive).
The like results for `NC[C@@H]1O[C@H](O[C@H]2[C@@H](O)[C@H](O[C@@H]3[C@@H](O)[C@H](N)C[C@H](N)[C@H]3O[C@H]3O[C@H](CO)[C@@H](O)C[C@H]3N)O[C@@H]2CO)[C@H](N)[C@@H](O)[C@@H]1O[C@H]1O[C@H](CO)[C@@H](O)[C@H](O)[C@@H]1O` were, in that order, 0.156 (inactive), 0.0397 (inactive), 0.0315 (inactive) and 0.0591 (inactive).
In the case of `CN=C(N)NCCCC(N)C(=O)O` (centres undefined), the “cell viability (log2)” value reads like this: under setting [1], 0.0723 (inactive); under setting [2], 0.0246 (inactive); under setting [3], -0.0207 (inactive); under setting [4], -0.0108 (inactive).
As to `CC1(C)C(=O)C=C[C@]2(C)C3CC[C@@]4(C)[C@H](c5ccoc5)OC(=O)[C@H]5O[C@]54[C@]3(C)C(=O)C[C@@H]12` (some centres undefined), the “cell viability (log2)” value reads like this: under setting [1], 0.0539 (inactive); under setting [2], 0.0813 (inactive); under setting [3], 0.0765 (inactive); under setting [4], 0.119 (inactive).
In the case of `COC(=O)c1c(C)cc(OC(=O)c2c(C)cc(O)c(CO)c2O)c(C)c1O`, the “cell viability (log2)” value reads like this: under setting [1], 0.129 (inactive); under setting [2], 0.0318 (inactive); under setting [3], 0.139 (inactive); under setting [4], 0.0883 (inactive).
As to `CC(=O)Nc1cccc(O)c1`, the “cell viability (log2)” value was 0.142 (inactive) under setting [1], 0.0568 (inactive) under setting [2], 0.211 (inactive) under setting [3] and -0.0215 (inactive) under setting [4].
The like results for `C[C@]12CC[C@@H](O)C[C@H]1CC[C@@H]1[C@@H]2C(=O)C[C@@]2(C)[C@H]1CC[C@]2(O)C(=O)CO` were, in that order, 0.162 (inactive), 0.116 (inactive), 0.185 (inactive) and 0.0107 (inactive).
Take `Cc1ccc(NC(=O)c2cccc(N(C)C)c2)cc1NC(=O)c1ccc(O)cc1`: the “cell viability (log2)” value is, setting by setting: under setting [9], 0.191 (inactive); under setting [10], -0.0357 (inactive); under setting [1], 0.277; under setting [2], 0.139 (inactive); under setting [3], -0.147 (active); under setting [4], 0.168 (inactive). Further, the “cell viability (log2)” value by setting is: under setting [11], -0.322 (active); under setting [12], 0.196 (inactive).
Regarding `CC1(C)Oc2ccc3ccc(=O)oc3c2C[C@H]1O`, the “cell viability (log2)” value was 0.0366 (inactive) under setting [1], -0.00203 (inactive) under setting [2], 0.0909 (inactive) under setting [3] and 0.0204 (inactive) under setting [4].
For the compound `CC(C)=CCCC(C)(O)C1CC=C(C)CC1` (centres undefined), the “cell viability (log2)” value under setting [1] was 0.0431 (inactive), the “cell viability (log2)” value under setting [2] was -0.0174 (inactive), the “cell viability (log2)” value under setting [3] is 0.0996 (inactive) and the “cell viability (log2)” value under setting [4] was 0.0501 (inactive).
For the compound `Nn1c(SCC(=O)c2ccc(Cl)cc2)nc2ccccc2c1=O`, the “cell viability (log2)” value by setting is: under setting [1], 0.102 (inactive); under setting [2], 0.0418 (inactive); under setting [3], 0.24 (inactive); under setting [4], 0.000811 (inactive).
`Cc1cc(=O)oc2cc(O)c(O)cc12`: the “cell viability (log2)” value reads like this: under setting [1], -0.0238 (inactive); under setting [2], 0.0536 (inactive); under setting [3], 0.00784 (inactive); under setting [4], 0.0751 (inactive).
For `Cc1cc(=O)oc2cc(O)ccc12`, the “cell viability (log2)” value reads like this: under setting [1], 0.129 (inactive); under setting [2], 0.0733 (inactive); under setting [3], 0.103 (inactive); under setting [4], -0.0344 (inactive).
For `Cc1cc(=O)oc2c(O)c(O)ccc12`, the “cell viability (log2)” value is, setting by setting: under setting [1], -0.0965 (active); under setting [2], -0.0218 (inactive); under setting [3], 0.0459 (inactive); under setting [4], 0.107 (inactive).
The like results for `N#CC1=C(N)Oc2cc(N)ccc2C1c1ccc(OCc2ccccc2)cc1` (centres undefined) were, in that order, 0.04 (inactive), 0.0479 (inactive), 0.099 (inactive) and 0.204 (inactive).
For `CC(C)C[C@H](N)CSSC[C@@H](N)CC(C)C`, the “cell viability (log2)” value under setting [5] is 0.107 (inactive), the “cell viability (log2)” value under setting [6] was 0.1 (inactive), the “cell viability (log2)” value under setting [7] was 0.104 (inactive) and the “cell viability (log2)” value under setting [8] is 0.0902 (inactive).
With `CCCCOCCOC(=O)CCCOc1ccc(Cl)cc1Cl`, the “cell viability (log2)” value was 0.0256 (inactive) under setting [1], 0.038 (inactive) under setting [2], 0.0946 (inactive) under setting [3] and 0.127 (inactive) under setting [4].
As for `CN(C)CCCn1cc(C2=C(c3c[nH]c4ccccc34)C(=O)NC2=O)c2ccccc21`, the “cell viability (log2)” value runs as follows: under setting [9], 0.176 (inactive); under setting [10], 0.147 (inactive); under setting [1], 0.197 (inactive); under setting [2], 0.193 (inactive); under setting [3], -0.136 (active); under setting [4], 0.291. For the same compound, the “cell viability (log2)” value under setting [11] is -0.422 (active) and the “cell viability (log2)” value under setting [12] is 0.0609 (inactive).
